Among all 290,000 compounds or so, about 2,600 (0.9%) were called active. The entries come from a sample that favours actives as a whole. A number with no mark means an inactive call.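 Rule for the calls: active = inhibition above the mean of all tested compounds plus 3 SD, cutoff set per screening run (cut at about 7.5% in these data); inactive = the rest.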

The test system of the assay is VIM-2 metallo-beta-lactamase (Pseudomonas aeruginosa). As to the kind of experiment: VIM-2 metallo-beta-lactamase inhibitors, primary screen, biochemical, epi-absorbance readout, Pseudomonas aeruginosa enzyme (AID 1527).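 Note: red hydrolysis product quenches plate fluorescence so inhibitors raise well fluorescence; 0% = enzyme with DMSO and 100% = DMSO without enzyme.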 To be noted: purified VIM-2, nitrocefin hydrolysis, epi-absorbance fluorescence; at 5.6 µM; stronger effect = higher value.
In general, inhibition refers to the change of the read-out against control, counted positive when it falls. For `O=C(CSc1ccc(-c2ccco2)nn1)Nc1cccc(F)c1`, the inhibition is -1.64%.

As to `CCN(CC)CCCNC(=O)c1cn(C)c2ccc(S(=O)(=O)N(C)C3CCCCC3)cc2c1=O`, the inhibition was 2.02%.

With `CC(=O)c1ccc(-c2ccc(Cn3c(C)nc4cc(N)c(C)nc43)cc2)cc1`, the inhibition was 21.7% (active).

`Cn1c(C(=O)NCCN2CCc3ccccc3C2)cc2c(=O)[nH]c3ccccc3c21`: the inhibition is 6.06%.

For the compound `COc1ccc(Nc2cc(C)nc(-n3nc(C)cc3C)n2)cc1`, the inhibition was 12.7% (active).

For `CCOC(=O)C(Cc1ccc(N)cc1)N1C(=O)c2ccccc2C1=O` (stereo not drawn), the inhibition was -2.51%.

`CCOC(=O)CSc1nc2ccc(C)cc2[nH]1`: the inhibition is 0.26%.

In the case of `Cc1ccc(CNC(=O)C2CCCN2S(=O)(=O)c2ccc3c(c2)C(C)(C)C(=O)N3C)cc1` (stereo not drawn), the inhibition is -0.78%.

For `COc1ccc(CSc2nnnn2-c2ccc(C(=O)O)cc2)cc1`, the inhibition is -2.38%.

Consider `COc1nc(N=C(N)N)nc2c(C)cccc12`, for which the inhibition is 14.3% (active).

For the compound `FC(F)(F)c1nnc2c3ccccc3c(Cl)nn12`, the inhibition is 4.08%.

As for `Cc1cc(C)c2nc3nc(C)cc(C)c3c(N)c2c1`, the inhibition is 23.4% (active).

`CC(C)(C)CC(=O)Nc1nnc(SCC(=O)NCc2cccs2)s1`: the inhibition is 20.2% (active).

Regarding `CCc1ccc(N(CC(=O)NCc2cccnc2)S(=O)(=O)c2ccccc2)cc1`, the inhibition is -2.09%.

On to `COc1cc(NC(=O)C2=C(C)OCCS2)c(Cl)cc1C(=O)NCCN1CCN(C)CC1`, for which the inhibition was 25.9% (active).

In the case of `Cc1[nH][nH]c(=O)c1N=Nc1ccccc1`, the inhibition is -4.7%.

On to `O=S(=O)(Nc1cccc(-n2cnnn2)c1)c1cnc(Cl)c(Cl)c1`, for which the inhibition was -1.96%.

Turning to `Cc1ccc(S(=O)(=O)c2nc(-c3cccs3)oc2NCc2cccnc2)cc1`, the inhibition was -1.14%.

For the compound `Cc1ccc(Oc2nc3ccccc3n3c(C)nnc23)cc1`, the inhibition is 0.26%.

`O=C(CCCN1C(=O)c2cccc3cccc(c23)C1=O)N1CCN(Cc2ccc3c(c2)OCO3)CC1`: the inhibition was 4.6%.

With `Cc1ccc(CN(N=Nc2nonc2N)c2nonc2N)c(C)c1`, the inhibition is -1.22%.

Take `CNC[C@H](CC1CCCCC1)NC[C@H](NCCC1CCCC1)[C@H](C)O`: the inhibition was 2.09%.

Consider `Cc1nn(C)cc1N1C(=O)c2cccc3c(N)ccc(c23)C1=O`, for which the inhibition was 21.7% (active).

As for `O=C(O)c1ccc2c3c(cccc13)C(=O)N(OS(=O)(=O)c1ccccc1)C2=O`, the inhibition is 0.17%.

With `O=C(COc1cc2oc(=O)c3c(c2cc1Cl)CCC3)NCCCN1CCOCC1`, the inhibition was 27.2% (active).

Regarding `O=C(Nc1ccc(-n2ccnc2P(=O)(O)c2ccccc2)cc1)c1ccccc1Br`, the inhibition was 21.4% (active).

Consider `Cc1cccc(NC(=O)C2CCCN(C(=O)NCc3ccccc3)C2)c1C` (stereo not drawn), for which the inhibition was 0.69%.

Turning to `CCC(C(=O)NC1CCCCC1)N(C(=O)c1snc(C(N)=O)c1N)c1ccc(OC)cc1OC` (stereo not drawn), the inhibition was -1.99%.

With `Nc1nnc2c(C(F)(F)F)nc3ccccc3n12`, the inhibition is 14.8% (active).

As for `COc1ccc(N(CC(=O)Nc2cccc3ccccc23)S(C)(=O)=O)c(OC)c1`, the inhibition was -2.25%.

`Cc1ccc(N/N=C2\COC(C)(C)CC2=O)cc1`: the inhibition is -2.64%.

In the case of `Cc1ccc(Oc2nc(-c3ccccn3)nc3ccccc23)cc1`, the inhibition was -1.45%.

For the compound `CCCc1cc(=O)oc2cc(OCC(=O)Nc3ccc(CN4CCOCC4)cc3)c(Cl)cc12`, the inhibition was 0.28%.

`O=C(O)CCCn1c(=O)c2cccn2c2ccc(F)cc21`: the inhibition is -1.43%.

For the compound `COc1ccc(/C=C2\CCCC3C2=NN(C(=O)c2scnc2C)C3c2ccc(OC)cc2)cc1` (stereo not drawn), the inhibition was -4.89%.

`O=C(C1CCN(S(=O)(=O)c2ccc(Br)s2)CC1)N1CCN(c2ccccc2)CC1`: the inhibition was -3.44%.

As to `COc1ccc(-c2nn(C)c(=O)c3ccccc23)cc1CNC(=O)C1CCCCC1`, the inhibition was 8.72% (active).

As to `COc1ccc(S(=O)(=O)NC(C)C(=O)NCc2ccncc2)cc1Cl` (stereo not drawn), the inhibition is -2.14%.

In the case of `Cc1cc(S(=O)(=O)NCc2ccccn2)c(Cl)cc1Cl`, the inhibition was -1.51%.

As for `COc1ccc(-c2cc(C(=O)N(C)Cc3ccc(OC)c(OC)c3OC)c3ccccc3n2)cc1OC`, the inhibition is -3.53%.

Turning to `CCCc1[nH]nc2c1C(C1CC=CCC1)C(C#N)=C(N)O2` (stereo not drawn), the inhibition was 1.47%.

With `O=C(NCC(=O)N1CCN(c2ncc(C(F)(F)F)cc2Cl)CC1)c1ccc(Br)o1`, the inhibition was 0.82%.

In the case of `C=CCn1c(-c2ccccc2OCC)n[nH]c1=S`, the inhibition is 25.3% (active).

As to `COc1ccc(NS(=O)(=O)c2cc3c(cc2C)N(C(C)=O)CCO3)cc1`, the inhibition was -3.48%.

`COc1ccc(NC(=O)C2CCC(CNS(=O)(=O)c3csc(C(N)=O)c3)CC2)cc1OC` (stereo not drawn): the inhibition is 1.07%.

With `Cc1c(C)c2ccc(OCC(=O)N3CCN(c4cccc(Cl)c4)CC3)cc2oc1=O`, the inhibition is -1.38%.

On to `Cc1cc(=O)oc2c3c(cc(OCC(=O)N[C@H](C(=O)O)c4ccccc4)c12)OC(C)(C)CC3`, for which the inhibition is 1.96%.

For `COCCCC1CCN(C(=O)C2CCC(=O)N(C3CCCCCC3)C2)CC1` (stereo not drawn), the inhibition was -3.17%.

On to `O=C1C2C3C=CC(C4CC34)C2C(=O)N1/N=C/c1ccc(-c2ccccc2[N+](=O)[O-])o1` (stereo not drawn), for which the inhibition was -0.54%.

As to `Cc1ccc(C2CCN(C(=S)Nc3cccc(Cl)c3)C2)cc1` (stereo not drawn), the inhibition was -1.21%.

In the case of `Cc1c(OC(C)C(=O)NCC2CCC(C(=O)O)CC2)ccc2c1oc(=O)c1ccccc12` (stereo not drawn), the inhibition was 10.8% (active).

For `COc1ccc(OC)c(S(=O)(=O)n2c([N+](=O)[O-])cnc2C)c1`, the inhibition is -2.01%.

For the compound `Brc1ccccc1C1N=C(c2ccccc2)NO1` (stereo not drawn), the inhibition was -2.78%.

`COC(=O)c1ccc(NC(=O)c2cc3c(CO)cnc(C)c3oc2=Nc2cccc(C(N)=O)c2)cc1`: the inhibition is -0.03%.

With `CCOc1ccc2[nH]c(C(=O)N/N=C/c3cccc(OC)c3OC)cc2c1`, the inhibition is -0.14%.

Consider `O=C(N/C(=C\c1ccc([N+](=O)[O-])cc1)C(=O)N1CCCCC1)c1ccco1`, for which the inhibition was -3.79%.

Regarding `CC(C)(C)NC(=O)CSC(=Nc1ccccc1F)NC#N`, the inhibition is -1.17%.

In the case of `Cn1c(-c2sc3cc(C(F)(F)F)cnc3c2-c2ccccc2)n[nH]c1=S`, the inhibition was -7.11%.

On to `CNC(=O)c1cc2c(ccc3ccccc32)oc1=N`, for which the inhibition was 0.24%.

As to `CCCCn1c(N)c(N(CC)C(=O)c2ccccc2C(F)(F)F)c(=O)[nH]c1=O`, the inhibition was -0.36%.

For the compound `Clc1ccc2nc(-c3ccccc3)nc(C(Cl)Cl)c2c1`, the inhibition is -4.99%.

As to `Cc1cc(NC(=O)/C=C/C(=O)N(c2ccccc2C)C(C(=O)NC2CCCC2)c2ccc(F)cc2)no1` (stereo not drawn), the inhibition was 1.56%.

Consider `Cc1ccc2c(C)c(C(=O)N3CCN(c4ccncc4)CC3)oc2c1C`, for which the inhibition is 3.45%.

For the compound `CCCc1cc(=O)oc2c(C)c(OCC(=O)N3CCC(C(=O)O)CC3)ccc12`, the inhibition was -1.65%.

On to `CCN(CC)CCOc1ccc2c(c1)C(=NNC(=O)c1ccccn1)c1cc(OCCN(CC)CC)ccc1-2`, for which the inhibition is 29.9% (active).

Consider `O=C(CCC1CCCN(C(=O)c2ccc(F)c(F)c2)C1)N1CCN(c2ccccn2)CC1` (stereo not drawn), for which the inhibition is -0.15%.

For the compound `C=CCc1ccc(OCCOc2cccc(/C=N/n3cnnc3)c2)c(OC)c1`, the inhibition was 0.81%.

Take `CC1CN(S(=O)(=O)c2ccc(C(=O)Nc3sccc3C(N)=O)cc2)CC(C)O1` (stereo not drawn): the inhibition was -1.24%.

For `CCCC1=Nc2cc(C(=O)NCCN3CCCC3)ccc2Sc2ccccc21`, the inhibition was -3.66%.

As to `Cc1cc(=O)oc2c(C)c(OCC(=O)NCCN3CCOCC3)ccc12`, the inhibition is 5.03%.

As to `Cc1cc(NC(=O)c2ccc(F)cc2)ccc1NC(=O)c1ccco1`, the inhibition is -3.06%.

For the compound `CN1CCN(c2ccc(NC(=O)c3ccc4c(c3)[nH]c(=O)n4Cc3ccc(F)cc3)cc2)CC1`, the inhibition is 17.6% (active).

On to `CCn1c(SCC(=O)Nc2ccc3c(c2)OCCO3)nnc1C(C)C`, for which the inhibition was -1.97%.

For `CC(=O)Nc1ccc(-c2nc3ccccc3o2)cc1`, the inhibition is -1.18%.

As for `COc1ccc(S(=O)(=O)NCC(=O)NCc2cc(=O)n(C)c(=O)n2C)cc1F`, the inhibition is -1.12%.

`Nc1cccc2c1C(=O)N(Cc1nnc(-c3ccccc3Br)o1)C2=O`: the inhibition is 13.6% (active).

Consider `CC(C)n1c(COc2ccccc2)nc2ccccc21`, for which the inhibition was -2.15%.

Regarding `COc1ccc(/C=N/Nc2nc3ccccc3o2)cc1OC`, the inhibition is -2.44%.

`CNC(=O)c1ccsc1NC(=O)c1ccc(S(=O)(=O)N2CCOCC2)cc1`: the inhibition is 18.2% (active).

As to `CCn1c(=O)n(CC)c2cc(N3CCCC3)c(NC(=O)c3ccccc3Br)cc21`, the inhibition is 0.64%.

With `Cc1cc(=O)oc(C)c1C(=O)NCCN(C)Cc1ccccc1`, the inhibition was -1.11%.

Turning to `COc1ccc(S(=O)(=O)N(CC(=O)NCc2ccco2)c2ccc(F)cc2)cc1`, the inhibition was -4.2%.

For the compound `CC1CCN(C(=O)c2ccc3c(c2)NC(=O)CN3)CC1`, the inhibition is -1.26%.

`COc1ccc(-c2csc3ncnc(N4CCN(S(=O)(=O)c5ccccc5C#N)CC4)c23)cc1`: the inhibition is -2%.

On to `COc1cc(/C=N/NC(=O)Cc2ccccc2)cc(OC)c1OC`, for which the inhibition was -1.77%.

Regarding `CS(=O)(=O)Nc1ccccc1N=C(c1ccccc1)c1ccccc1`, the inhibition is -0.7%.

Consider `CCn1c(C(O)c2cc(OC)ccc2OC)nc2ccccc21` (stereo not drawn), for which the inhibition is -0.51%.

On to `CCc1cc(C(N)=O)c(NC(=O)c2ccc(OC)cc2)s1`, for which the inhibition was -2.73%.

For the compound `Cc1cc(Cl)ccc1OCCCC(=O)NCc1ccncc1`, the inhibition was -1.05%.

`CCc1ccc(C2N3CC4([N+](=O)[O-])CN2CC([N+](=O)[O-])(C3)C4(C)C)cc1` (stereo not drawn): the inhibition was -3.1%.

For `CC(NS(=O)(=O)c1ccccc1)c1n[nH]c(=S)n1-c1ccccc1` (stereo not drawn), the inhibition is 14.9% (active).

Take `CN1CCN(CCCNC(=O)c2cc3c(=O)oc4ccccc4c3s2)CC1`: the inhibition was 7.83% (active).

For the compound `COc1ccccc1/C=N\Nc1cc(C)nc(-n2nc(C)cc2C)n1`, the inhibition was -5.24%.

The record behind these values is PubChem BioAssay AID1527 (The Scripps Research Institute Molecular Screening Center, 2009).
